Consider 28 sequences from article PMC5700166.

Experiment in all cases: protein-binding microarray (PBM); PBM: ~300 nM protein, 6 mM HEPES pH 7.8, 80 mM KCl, 0.5 mM EDTA, 0.5 mM EGTA, 6% glycerol, 35 ng/ul poly-dIdC, 1% milk, 1 h, room temperature; Ap Aiptasia and Nv Nematostella (sea anemones) / Co Capsaspora / Aq Amphimedon (sponge) / Dm Drosophila / Hu human; RHD is the Rel homology domain; high values mean tight binding
Conditions in all cases: dsDNA, one strand shown

One test addresses T1, GST-Ap-NF-kB RHD (Exaiptasia pallida (Aiptasia), UniProt A0A913YAJ5 2-422).
T1 sequence: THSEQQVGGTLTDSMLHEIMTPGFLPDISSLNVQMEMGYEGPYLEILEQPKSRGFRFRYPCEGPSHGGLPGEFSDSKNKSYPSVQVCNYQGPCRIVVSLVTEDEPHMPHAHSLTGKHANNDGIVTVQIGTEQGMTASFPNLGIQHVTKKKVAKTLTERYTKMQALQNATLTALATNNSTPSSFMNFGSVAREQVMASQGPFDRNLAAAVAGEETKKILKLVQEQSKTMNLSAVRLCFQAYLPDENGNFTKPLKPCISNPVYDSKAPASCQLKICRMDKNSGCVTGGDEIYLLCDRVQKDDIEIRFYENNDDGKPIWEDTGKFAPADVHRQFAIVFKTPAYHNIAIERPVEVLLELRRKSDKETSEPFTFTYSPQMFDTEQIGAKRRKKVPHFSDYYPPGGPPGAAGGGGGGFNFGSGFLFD

In test [1] the target is T2, GST-Nv-NF-kB (Cys allele) (Nematostella vectensis, UniProt E5G601 2-411).
T2 sequence: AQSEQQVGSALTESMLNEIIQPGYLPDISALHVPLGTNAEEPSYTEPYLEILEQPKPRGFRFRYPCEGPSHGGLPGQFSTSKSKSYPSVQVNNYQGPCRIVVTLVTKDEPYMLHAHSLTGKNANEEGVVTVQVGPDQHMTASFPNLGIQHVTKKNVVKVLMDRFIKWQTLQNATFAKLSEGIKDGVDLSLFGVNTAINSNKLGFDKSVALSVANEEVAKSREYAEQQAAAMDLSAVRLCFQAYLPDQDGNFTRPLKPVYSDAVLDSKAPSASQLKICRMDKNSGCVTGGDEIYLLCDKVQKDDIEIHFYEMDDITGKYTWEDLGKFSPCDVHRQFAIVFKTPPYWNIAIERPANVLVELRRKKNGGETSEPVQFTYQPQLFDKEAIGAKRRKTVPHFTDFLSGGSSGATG

The target of the next test is T3, GST-Co-NF-kB (Capsaspora owczarzaki, UniProt F1ARL5 200-546).
T3 sequence: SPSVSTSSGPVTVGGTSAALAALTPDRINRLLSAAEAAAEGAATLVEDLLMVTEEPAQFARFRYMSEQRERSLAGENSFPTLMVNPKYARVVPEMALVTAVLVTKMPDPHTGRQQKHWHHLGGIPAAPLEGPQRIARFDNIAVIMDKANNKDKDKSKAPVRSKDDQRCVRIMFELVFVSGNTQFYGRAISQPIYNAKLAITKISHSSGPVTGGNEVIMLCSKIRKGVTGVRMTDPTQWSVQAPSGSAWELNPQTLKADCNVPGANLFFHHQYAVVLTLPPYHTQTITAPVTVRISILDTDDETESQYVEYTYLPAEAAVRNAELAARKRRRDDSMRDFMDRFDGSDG

Another test addresses T4, GST-Dm-Relish (Drosophila melanogaster, UniProt Q94527 99-473).
T4 sequence: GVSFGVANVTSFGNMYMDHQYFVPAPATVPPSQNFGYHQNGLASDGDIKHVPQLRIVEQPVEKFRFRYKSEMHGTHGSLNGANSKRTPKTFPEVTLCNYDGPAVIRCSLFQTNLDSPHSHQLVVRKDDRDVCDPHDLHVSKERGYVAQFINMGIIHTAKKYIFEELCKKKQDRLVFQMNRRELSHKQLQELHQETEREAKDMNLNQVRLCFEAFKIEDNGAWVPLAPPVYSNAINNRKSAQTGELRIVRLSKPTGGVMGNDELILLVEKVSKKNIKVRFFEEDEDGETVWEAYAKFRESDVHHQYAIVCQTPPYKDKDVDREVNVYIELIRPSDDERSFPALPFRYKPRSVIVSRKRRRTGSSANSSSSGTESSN

The next test has as its target T5, GST-Aq-NF-kB (Amphimedon queenslandica, UniProt A9Y5G7 2-389).
T5 sequence: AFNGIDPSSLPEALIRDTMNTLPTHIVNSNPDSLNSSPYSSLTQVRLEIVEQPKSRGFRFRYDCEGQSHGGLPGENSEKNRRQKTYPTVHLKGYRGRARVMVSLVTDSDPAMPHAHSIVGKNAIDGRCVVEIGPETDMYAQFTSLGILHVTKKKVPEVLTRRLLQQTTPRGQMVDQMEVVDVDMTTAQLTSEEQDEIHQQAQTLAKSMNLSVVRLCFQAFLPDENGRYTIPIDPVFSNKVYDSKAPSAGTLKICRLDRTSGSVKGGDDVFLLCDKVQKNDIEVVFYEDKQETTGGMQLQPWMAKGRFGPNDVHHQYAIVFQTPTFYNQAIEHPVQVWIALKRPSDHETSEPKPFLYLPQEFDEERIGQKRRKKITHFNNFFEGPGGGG

Turning to “CCGATTAACATCACGGGGTTCCCTGATGTTAATCGGGTCTTGATTCGCTTGACGCTGCTG”, the binding signal in the test with GST-Ap-NF-kB RHD stood at 4.82 z-score; in test [1], 2.58 z-score; with GST-Co-NF-kB, 2.51 z-score; with GST-Dm-Relish, 9.28 z-score; with GST-Aq-NF-kB, 6.02 z-score.
For “CCGATTAACATCACCCCCCCCCGTGATGTTAATCGGGTCTTGATTCGCTTGACGCTGCTG”, in that order: 7.33 z-score, 5.51 z-score, 7.6 z-score, 6.11 z-score and 5.46 z-score.
For “CCGATTAACATCAGGCCGTCCCCTGATGTTAATCGGGTCTTGATTCGCTTGACGCTGCTG” the same measures were 4.92 z-score, 4.47 z-score, 1.48 z-score, 5.02 z-score and 5.74 z-score.
For “CCGATTAACATCAAGCAACCCCCTGATGTTAATCGGGTCTTGATTCGCTTGACGCTGCTG”, in that order: 5.23 z-score, 3.34 z-score, 2.21 z-score, 5.19 z-score and 4.14 z-score.
On to “CCGATTAACATCACATTTTCCCATGATGTTAATCGGGTCTTGATTCGCTTGACGCTGCTG”, for which the binding signal stood at 2.42 z-score in the test with GST-Ap-NF-kB RHD; 3.68 z-score in test [1]; 3.98 z-score with GST-Co-NF-kB; 1.33 z-score with GST-Dm-Relish; 2.13 z-score with GST-Aq-NF-kB.
Regarding “CCGATTAACATCAGGGATATTTATGATGTTAATCGGGTCTTGATTCGCTTGACGCTGCTG”, the binding signal with GST-Ap-NF-kB RHD was 2.06 z-score; in test [1] it was 2.7 z-score; with GST-Co-NF-kB, 1.68 z-score; with GST-Dm-Relish it was 2.57 z-score; with GST-Aq-NF-kB, 3.73 z-score.
For the sequence “CCGATTAACATCACTACTTTCCCTGATGTTAATCGGGTCTTGATTCGCTTGACGCTGCTG”, the binding signal in the test with GST-Ap-NF-kB RHD was determined as 3.07 z-score; in test [1] it was 3.89 z-score; with GST-Co-NF-kB, 3.41 z-score; with GST-Dm-Relish, 1.63 z-score; in the test with GST-Aq-NF-kB, 3.68 z-score.
For “CCGATTAACATCAAAATAATCCCTGATGTTAATCGGGTCTTGATTCGCTTGACGCTGCTG” the same measures were 6.46 z-score, 4.62 z-score, 2.45 z-score, 4.15 z-score and 5.15 z-score.
For “CCGATTAACATCACACATTTCCCTGATGTTAATCGGGTCTTGATTCGCTTGACGCTGCTG” the same measures were 2.78 z-score, 4.57 z-score, 4.08 z-score, 1.1 z-score and 3.88 z-score.
For “CCGATTAACATCAATCGTCCCCCTGATGTTAATCGGGTCTTGATTCGCTTGACGCTGCTG”, in that order: 5.15 z-score, 4.15 z-score, 6.83 z-score, 2.93 z-score and 4.81 z-score.
As to “CCGATTAACATCAATATAGTCCCTGATGTTAATCGGGTCTTGATTCGCTTGACGCTGCTG”, the binding signal is 5.51 z-score in the test with GST-Ap-NF-kB RHD; 4.77 z-score in test [1]; 1.15 z-score in the test with GST-Co-NF-kB; 1.16 z-score with GST-Dm-Relish; 3.69 z-score with GST-Aq-NF-kB.
For “CCGATTAACATCAGGGAAACTCATGATGTTAATCGGGTCTTGATTCGCTTGACGCTGCTG” the same measures were 3.29 z-score, 4.53 z-score, 3.68 z-score, 1.31 z-score and 4.27 z-score.
For “CCGATTAACATCACGAAAATCCCTGATGTTAATCGGGTCTTGATTCGCTTGACGCTGCTG”, in that order: 4.71 z-score, 4.39 z-score, 1.55 z-score, 6.19 z-score and 4.64 z-score.
For “CCGATTAACATCAGGGGATGGGATGATGTTAATCGGGTCTTGATTCGCTTGACGCTGCTG”, in that order: 3.51 z-score, 3.51 z-score, 2.16 z-score, 1.4 z-score and 2.91 z-score.
With “CCGATTAACATCAAAAACTCCCATGATGTTAATCGGGTCTTGATTCGCTTGACGCTGCTG”, the binding signal with GST-Ap-NF-kB RHD is 4.22 z-score; in test [1] it was 5.15 z-score; with GST-Co-NF-kB it was 2.58 z-score; with GST-Dm-Relish, 5.66 z-score; with GST-Aq-NF-kB it was 5.3 z-score.
Turning to “CCGATTAACATCAGAATGCCCCCTGATGTTAATCGGGTCTTGATTCGCTTGACGCTGCTG”, the binding signal with GST-Ap-NF-kB RHD came out at 4.74 z-score; in test [1], 5.02 z-score; in the test with GST-Co-NF-kB, 2.56 z-score; with GST-Dm-Relish it was 3.56 z-score; with GST-Aq-NF-kB it was 5.26 z-score.
Turning to “CCGATTAACATCACATATTTCCCTGATGTTAATCGGGTCTTGATTCGCTTGACGCTGCTG”, the binding signal worked out at 3.32 z-score in the test with GST-Ap-NF-kB RHD; 4.97 z-score in test [1]; 4.94 z-score with GST-Co-NF-kB; 1.93 z-score with GST-Dm-Relish; 5.18 z-score with GST-Aq-NF-kB.
For “CCGATTAACATCAAGGGATTTCCTGATGTTAATCGGGTCTTGATTCGCTTGACGCTGCTG” the same measures were 5.46 z-score, 5.12 z-score, 1.32 z-score, 7.74 z-score and 6.44 z-score.
As for “CCGATTAACATCACGGAACTCCCTGATGTTAATCGGGTCTTGATTCGCTTGACGCTGCTG”, the binding signal in the test with GST-Ap-NF-kB RHD is 3 z-score; in test [1] it was 3.34 z-score; with GST-Co-NF-kB, 1.42 z-score; in the test with GST-Dm-Relish it was 4.06 z-score; with GST-Aq-NF-kB, 4.43 z-score.
For “CCGATTAACATCAGGGGGATAGATGATGTTAATCGGGTCTTGATTCGCTTGACGCTGCTG” the same measures were 4.85 z-score, 3.25 z-score, 5.41 z-score, 2.03 z-score and 3.47 z-score.
“CCGATTAACATCAGGGGGGGTTATGATGTTAATCGGGTCTTGATTCGCTTGACGCTGCTG”: the binding signal in the test with GST-Ap-NF-kB RHD came out at 6.15 z-score; in test [1], 3.92 z-score; with GST-Co-NF-kB, 4.45 z-score; with GST-Dm-Relish, 6.55 z-score; with GST-Aq-NF-kB, 5.06 z-score.
For “CCGATTAACATCAGGCAATTCCCTGATGTTAATCGGGTCTTGATTCGCTTGACGCTGCTG”, in that order: 2.76 z-score, 5.17 z-score, 1.58 z-score, 2.03 z-score and 6.13 z-score.
For “CCGATTAACATCACACCCCCCCCTGATGTTAATCGGGTCTTGATTCGCTTGACGCTGCTG” the same measures were 4.42 z-score, 3.24 z-score, 5.16 z-score, 4.99 z-score and 4.16 z-score.
On to “CCGATTAACATCAGGGAAAGAAATGATGTTAATCGGGTCTTGATTCGCTTGACGCTGCTG”, for which the binding signal with GST-Ap-NF-kB RHD was 1.61 z-score; in test [1] it was 3.74 z-score; with GST-Co-NF-kB, 4.91 z-score; with GST-Dm-Relish it was 1.72 z-score; with GST-Aq-NF-kB, 3.72 z-score.
As to “CCGATTAACATCAGTTCCCCCCATGATGTTAATCGGGTCTTGATTCGCTTGACGCTGCTG”, the binding signal with GST-Ap-NF-kB RHD came to 6.36 z-score; in test [1], 4.32 z-score; in the test with GST-Co-NF-kB, 8.97 z-score; with GST-Dm-Relish it was 3.62 z-score; with GST-Aq-NF-kB, 3.91 z-score.
For “CCGATTAACATCAAAGTGTCCCCTGATGTTAATCGGGTCTTGATTCGCTTGACGCTGCTG”, in that order: 5.38 z-score, 4.57 z-score, 5.15 z-score, 1.98 z-score and 4.15 z-score.
For “CCGATTAACATCAAGTATTTCCCTGATGTTAATCGGGTCTTGATTCGCTTGACGCTGCTG”, in that order: 3.79 z-score, 5.18 z-score, 4.22 z-score, 5.66 z-score and 5.42 z-score.
For “CCGATTAACATCAGGGATACCCCTGATGTTAATCGGGTCTTGATTCGCTTGACGCTGCTG”, in that order: 6.66 z-score, 5.69 z-score, 4 z-score, 7.22 z-score and 6.98 z-score.
